The panel holds about 79,000 compounds, 15% with a hit somewhere; the sample as a whole holds those more often. A number with no mark means an inactive call. Activity calls are given as the source filed them. No stated cut-off is given here; in the data, active means growth inhibition above about 70%; inactive means the rest.
Key:
[1] = NCI Yeast Anticancer Drug Screen. Data for the rad50 strain (AID 155);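 further: 0% = growth of vehicle-only cultures of the same strain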; conditions: S. cerevisiae rad50 strain growth inhibition, stronger effect = higher value
Method in brief: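 Readout: growth inhibition relative to vehicle-treated cultures. Compound exposure was carried out in a genetically defined yeast strain deficient in DNA damage repair.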

[2] = NCI Yeast Anticancer Drug Screen. Data for the mec2-1 strain (AID 157); conditions: S. cerevisiae mec2-1 strain, stronger effect = higher value
Method in brief: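 Cells of the genetically defined mec2-1 yeast strain are incubated with test compound. Inhibition of growth is calculated against vehicle-treated controls.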

[3] = NCI Yeast Anticancer Drug Screen. Data for the sgs1 mgt1 strain (AID 161);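 further: 0% = growth of cultures given vehicle only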; conditions: S. cerevisiae sgs1 mgt1 strain, stronger effect = higher value
Method in brief: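 Genetically altered yeast, compound exposure, growth inhibition relative to vehicle.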

[4] = NCI Yeast Anticancer Drug Screen. Data for the cln2 rad14 strain (AID 165);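 further: 0% = growth equal to vehicle treated cultures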; conditions: S. cerevisiae cln2 rad14 strain, stronger effect = higher value
Method in brief: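 The screen exposed genetically defined yeast (cln2 rad14) to test compounds and scored growth inhibition relative to vehicle-treated controls.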

[5] = NCI Yeast Anticancer Drug Screen. Data for the bub3 strain (AID 167); conditions: S. cerevisiae bub3 mutant strain, stronger effect = higher value
Method in brief: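 Readout: yeast growth inhibition, expressed relative to vehicle-only wells. The test organism is a mutant strain from a panel with lesions in DNA repair or checkpoint genes.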

[6] = NCI Yeast Anticancer Drug Screen. Data for the mlh1 rad18 strain (AID 175); conditions: S. cerevisiae mlh1 rad18 strain growth inhibition, stronger effect = higher value
Method in brief: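 Compound-treated yeast growth, normalised to vehicle controls. Strain bears defined DNA repair mutations.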

[7] = at 5.0 µM (retest, dose inferred, filed as 0.5)
[8] = at 50.0 µM (retest, dose inferred, filed as 5.0)

| Compound | growth inhibition [1, 7] [%] | growth inhibition [1, 8] | growth inhibition ([1]; at 50.0 µM) | growth inhibition [2, 7] [%] | growth inhibition [2, 8] | growth inhibition ([2]; at 50.0 µM) | growth inhibition [3, 7] | growth inhibition [3, 8] | growth inhibition ([3]; at 50.0 µM) | growth inhibition [4, 7] [%] | growth inhibition [4, 8] | growth inhibition ([4]; at 50.0 µM) | growth inhibition [5, 7] [%] | growth inhibition [5, 8] | growth inhibition ([5]; at 50.0 µM) | growth inhibition [6, 7] | growth inhibition [6, 8] | growth inhibition ([6]; at 50.0 µM) |
| --- | --- | --- | --- | --- | --- | --- | --- | --- | --- | --- | --- | --- | --- | --- | --- | --- | --- | --- |
| CC(=O)Nc1ccc(S(=O)(=O)/N=C2\C=CC(=O)c3ccccc32)cc1 | 2 | 27% | 63.9% | 4 | 24% | 54.6% | 1% | 7% | 79.9% (active) | -9 | -6% | -43.4% | 5 | 14% | 71.7% (active) | 5% | 16% | 80% (active) |
| CCOC(=O)c1cnc2cc3cccccc3n2c1=O | 4 | 62% | 71.7% (active) | -1 | 41% | 42.5% | 13% | 65% | 76.5% (active) | -2 | 44% | 54.9% | -2 | 67% | 31.6% | -1% | 86% (active) | 93.3% (active) |
| Cc1cc(NC(=S)SCc2ccc(Cl)cc2)c([N+](=O)[O-])cc1C | 65 | 95% (active) | 96% (active) | 45 | 97% (active) | 98.2% (active) | 90% (active) | 96% (active) | 97.3% (active) | 42 | 92% (active) | 94.3% (active) | 53 | 97% (active) | 96.2% (active) | 98% (active) | 96% (active) | 97.2% (active) |
| O=Cc1ccc2cc(Cl)ccc2n1 | -156 | -135% | -14.9% | -48 | -55% | 18.4% | -63% | -63% | 10% | -50 | -67% | 46.6% | -71 | -83% | -14.4% | -138% | -111% | 2.55% |
| CC(O)C(NC(=O)OCc1ccccc1)C(=O)OC(c1ccccc1)c1ccccc1 (configuration not stated) | 0 | 95% (active) | 98% (active) | 17 | 99% (active) | 97.8% (active) | -23% | 98% (active) | 97.5% (active) | -3 | 96% (active) | 97% (active) | 2 | 97% (active) | 97.3% (active) | 10% | 97% (active) | 96.5% (active) |
| CCCCCCCCCCCCCCCCS(=O)(=O)Cl | 40 | 96% (active) | 61.5% | 46 | 98% (active) | 32.2% | 57% | 77% (active) | 59.8% | 31 | 73% (active) | -6.35% | 69 | 78% (active) | 46.7% | 43% | 99% (active) | 53.8% |
| CSc1cc2c(cc1N)Cc1cc(F)ccc1-2 | 4 | 73% (active) | 98.3% (active) | -1 | 78% (active) | 98.2% (active) | 0% | 85% (active) | 98.5% (active) | -10 | 93% (active) | 97.2% (active) | -3 | 84% (active) | 98% (active) | -2% | 82% (active) | 98.5% (active) |
| O=c1c2c3c(sc2nc2n1N=C(c1ccc(Br)cc1)CS2)CCCC3 | 1 | -11% | 21.2% | -3 | -11% | -0.4% | -5% | -1% | -22.8% | 17 | 10% | -32.2% | 11 | -10% | -24.5% | -10% | -6% | -25.4% |
| O=C(O)CCCc1ccc2c(c1)CC1(C2)Cc2ccc(CCCC(=O)O)cc2C1 | 28 | 44% | -38% | 21 | 33% | 2.15% | 27% | 38% | -28.3% | 22 | 27% | 8.65% | 20 | 29% | 9.45% | 28% | 45% | -5.8% |

— PubChem BioAssay (NCI)
